The values below come from PubChem BioAssay (NCATS).

Inconclusive results are not listed. A call without a number means that no potency is given here. Activity calls are given as the source filed them. The call rests on the fitted dose curve; in most records, active means well fitted activation curve with a large enough effect; inconclusive means small, poorly fitted or top-dose-only effect; inactive means no such curve, though single readings can be large or run the other way. Peptide text beside a SMILES is read from it. * marks the point of attachment. Hexanoyl = CCCCCC(=O)*
Potency means the concentration at half of the fitted maximal effect.

This experiment is described as follows: qHTS for activators of Nrf2/ARE signaling pathway screened against the NCATS CANVASS Library (AID 1347391). Further: nearly all actives have a fitted effect of over 60% in size. To be noted: ARE-bla HepG2, beta-lactamase reporter, 16 h; series mostly up to 46.1 µM. An excerpt:
Natural products and their derivatives continue to be wellsprings of nascent therapeutic potential. However, many laboratories have limited resources for biological evaluation, leaving their previously isolated or synthesized compounds largely or completely untested. To address this issue, the Canvass library of natural products was assembled (https://tripod.nih.gov/canvass), in collaboration with academic and industry researchers, for quantitative high-throughput screening (qHTS) across a diverse set of cell-based and biochemical assays. The pure (>85% purity by liquid chromatography/mass spectrometry [LC/MS]) Canvass library of 346 natural products were submitted by 45 academic laboratories and companies around the world. We collected pure natural products to circumvent deconvolution and structure elucidation due to time and resource limitations. The library was formatted into 1536-well plates and evaluated in 50 qHTS (in an 11-pnt concentration series) bioassays with broad scope of disease-relevant mechanisms. The resulting data set from 50 different assays was then systematically analyzed to identify overall trends and specific natural products with interesting biological activities. Reported herein are the results of each individual qHTS and their corresponding assay protocol. This assay measures the activation of the Nrf2/ARE signaling pathway in cells using a beta-lactamase reporter gene. The ARE-bla HepG2 assay (Invitrogen) can detect the up-regulation of the antioxidant response element (ARE) signaling pathway and may be useful for the identification of chemicals that induce oxidative stress. National Center for Advancing Translational Sciences (NCATS), Rockville, MD National Institute of Health (NIH), Bethesda, Maryland
Nrf2/ARE-screen assay protocol: 1. In a white-solid bottom 1536-well plate, 5 uL of ARE-bla HepG2 cell suspension was dispensed using a Multidrop Combi (Thermo Fisher Scientific) at a final concentration of 2000 cells / well. 2. The assay plates were incubated for 5 hours at 37C, 5% CO2. 3. 23 nL of compounds (in DMSO; columns 5-48), vehicle control DMSO, and positive control were pin transferred into the assay plates using the Kalypsis pin tool (Wako USA) equipped with a 1536-well pin heads. This yields a final CANVASS compound concentration of 0.4 nM - 95 uM. 4. The assay plates were incubated for 16 hours at 37C, 5% CO2. 5. After compound treatment, 1 uL per well of CCF4 dye detection reagent was added using the BioRAPTR dispenser. 6. The assay plates were incubated for 2 hours at room temperature. 7. Fluorescence readout was obtained using the Envision plate reader (PerkinElmer) using a 405 nm excitation and 460 nm and 530 nm emission filters. 8. To evaluate cell viability, 4 uL of CellTiter-Glo was added to each wells using the BioRAPTR dispenser followed by a 30 min room temperature incubation. 9. Luminescence was measured using the ViewLux plate reader with clear emission filter and 2x binning, 1 sec exposure settings.
For orientation: In qHTS, concentration-response curves come from the screen itself.
As for `CC(CCC[C@]1(C)C(=O)C=C[C@@]23C[C@]4(C)O[C@@H](C[C@@H]4[C@H]2O)C31)C(=O)O` (stereo not given in full), the Potency entry is “inactive”.

In the case of `CN1C(=O)C(=O)N2C(=C[C@]3(c4c[nH]c5ccccc45)c4ccccc4N[C@H]23)C1=O`, the Potency entry is “inactive”.

`CC(C)C[C@@H]1c2c(O)c(C=O)c(O)c(C=O)c2O[C@]2(C)C=C[C@@H](C(C)C)C[C@H]12`: the Potency result is “inactive”.

On to `C=C1C(=O)O[C@H]2[C@H]1CCC(C)=C1CC[C@@](C)(O)[C@@H]12`, for which the Potency was 0.186 µM (active).

As to `O[C@H]1C=C2[C@H]3CN(Cc4cc5c(cc43)OCO5)[C@H]2C[C@@H]1O`, the Potency entry is “inactive”.

As to `C[C@]12CC[C@]3(C1)[C@H](CC2=O)C[C@@H](OC(=O)c1ccccc1)[C@H]1[C@](C)(C(=O)O)CCC[C@@]13C`, the Potency is 3.71 µM (active).

Regarding `COc1cc(C2OCC3C(c4ccc(O)c(OC)c4)OCC23)ccc1O` (stereo not given), the Potency is 0.305 µM (active).

For the compound `C=C[C@@]1(C)CC[C@@H]([C@H](C)C(=O)/C=C/C(C)(C)O)O1`, the Potency is 13.2 µM (active).

In the case of `CCC(=O)CCCCC[C@@H]1NC(=O)[C@H]2CCCCN2C(=O)[C@H](C(C)C)NC(=O)[C@H](Cc2cn(OC)c3ccccc23)NC1=O`, the Potency entry is “inactive”.

In the case of `C/C(=C\[C@@H](C)CC/C=C/CC/C=C/C(=O)O)[C@@H](O)[C@H](C)C(=O)CCCC1CC(=O)NC(=O)C1`, the Potency result was “inactive”.

Turning to `C/C=C(/C)c1c(Cl)c(OC)c(C)c2c1Oc1c(Cl)c(O)c(Cl)c(C)c1C(=O)O2`, the Potency entry was “inactive”.

For the compound `C/C(=C\[C@@H](C)CC/C=C/CC/C=C/C(=O)O)[C@H](O)[C@H](C)C(=O)CCCC1CC(=O)NC(=O)C1`, the Potency entry was “inactive”.

With `CO[C@@H]1[C@H](O)[C@@H](C)O[C@@H](OC[C@@H]2C(C)OC(=O)/C=C/[C@H](C)C(O[C@@H]3O[C@H](C)CC4(OC(=O)O[C@@H]4C)C3O)[C@@H](C)CC(C)C(=O)/C=C/[C@H]3OC23)[C@@H]1OC` (stereo not given in full), the Potency was 3.71 µM (active).

For the compound `O=C1OC(CCO)c2cccc(O)c21` (stereo not given), the Potency result is “inactive”.

In the case of `Cc1cc(O)cc2c1C(=O)c1c(O)cc(O)cc1C2=O`, the Potency result was “inactive”.

On to `CC1=C(C)C(=O)OC(C(C)C2(O)CCC3C4C5OC5C5(O)CC=CC(=O)C5(C)C4CCC32C)C1` (stereo not given), for which the Potency is 18.6 µM (active).

With `CO[C@@H](C[C@@H](C)[C@@H](O)/C=C/C=C/CNC(=O)C(C)(C)[C@H](O)\C(C)=C/C=C\C=C\Cc1cnco1)[C@]1(O)[C@@H](C)C(=O)N(C)[C@@]12COC2=O`, the Potency result is “inactive”.

Regarding `CCCCCC(=O)N[C@@H](CC(C)C)C(=O)N[C@H](C=O)CCC(=O)O` (Hexanoyl-Leu-Glu-aldehyde), the Potency entry is “inactive”.

`CN1CC[C@]23c4ccccc4N[C@H]1[C@]21CCN(C)[C@H]3Nc2ccccc21`: the Potency entry is “inactive”.

For the compound `CO[C@H]1/C=C/CCCCC(=O)O[C@@H](/C(C)=C/[C@H](C)C(=O)C[C@H](O)CC2CC(=O)NC(=O)C2)[C@@H](C)C1`, the Potency is 16.6 µM (active).

On to `COC(=O)[C@@]1(C)CCC[C@]2(C)c3cc(OC)ccc3CC[C@@H]12`, for which the Potency result was “inactive”.

For the compound `C=C1CC[C@@H](Br)C(C)(C)[C@]12CC=C(C)C(=O)C2`, the Potency is 16.6 µM (active).

For `C/C(=C\[C@H](C)C(=O)C[C@H](O)CC1CC(=O)NC(=O)C1)[C@@H]1OC(=O)CCCC/C=C/[C@@H](O)C[C@@H]1C`, the Potency was 7.41 µM (active).

Consider `O=C1CC(c2ccc(O)cc2)Oc2cc(O)cc(O)c21` (stereo not given), for which the Potency result is “inactive”.

Turning to `CC[C@H](O)CCCCC[C@@H]1NC(=O)[C@H]2CCCCN2C(=O)[C@H]([C@H](C)CC)NC(=O)[C@H](Cc2cn(OC)c3ccccc23)NC1=O`, the Potency result was “inactive”.

Turning to `C[C@@]12C[C@@H](C[C@@H]3C(=O)O[C@@H](c4ccoc4)[C@H](OC(=O)c4ccccc4)[C@@H]31)OC2=O`, the Potency result was “inactive”.

For the compound `CC[C@@H]1C[C@@]2(CC)OC(=O)[C@@]3(CC)[C@H](CC)[C@@H]1[C@@H]23`, the Potency result was “inactive”.

As to `CC1(C)CC[C@]2(CO)CC[C@]3(C)C(=CCC4[C@@]5(C)CC[C@H](O)C(C)(C)C5CC[C@]43C)C2C1` (stereo not given in full), the Potency entry is “inactive”.

On to `O=C1CC2OCC=C3CN4C5CC3C2[C@@H]2N1c1ccccc1[C@]52C[C@@H]4C1=C[C@H]2C3CC4N(CC[C@@]45c4ccccc4N(C1=O)[C@@H]25)C/C3=C/CO` (stereo not given in full), for which the Potency is 1.66 µM (active).

`COc1ccc(-c2oc3cc(OC)cc(OC)c3c(=O)c2O)cc1`: the Potency result is “inactive”.

Consider `CN1CCc2cc3c(c4c2C1(C)C(=O)c1cc(O)ccc1-4)OCO3` (stereo not given), for which the Potency result is “inactive”.

Take `C=C[C@@]1(C)CC[C@@H]([C@H](C)C(C)=O)O1`: the Potency entry was “inactive”.

In the case of `C=C[C@@](C)(O)CC[C@@H]1[C@@]2(C)CCCC(C)(C)[C@@H]2CC[C@@]1(C)O`, the Potency entry is “inactive”.

Consider `C/C=C/c1cc2c(c(=O)o1)C(=O)[C@@H](O)[C@H](C)O2`, for which the Potency was 4.67 µM (active).

Consider `C/C(=C\[C@H](C)C(=O)/C=C/CC1CC(=O)NC(=O)C1)[C@@H]1OC(=O)CCCC/C=C/[C@H](O)[C@@H](O)[C@@H]1C`, for which the Potency is 4.67 µM (active).

With `COc1cc(O)c(C(=O)[C@@H]2[C@H](CC=C(C)C)C(C)=CC[C@H]2c2ccccc2)c(O)c1`, the Potency result was “inactive”.

For the compound `COc1ccc2[nH]c3c(c2c1)CCN1C[C@H]2C[C@@H](OC(=O)c4cc(OC)c(OC)c(OC)c4)[C@H](OC)[C@@H](OC)[C@H]2C[C@H]31`, the Potency entry is “inactive”.

As to `O[C@H]1c2ccccc2-c2c3c(cc4c2[C@@H]1NCC4)OCO3`, the Potency was 18.6 µM (active).

In the case of `CC(C)=CCC[C@]1(C)[C@H]2CC(=O)[C@@]3(CO3)[C@@H]1C2`, the Potency result was “inactive”.

On to `C/C=C/C(=O)C1(O)CC2CC(C(=O)O)CC(C)C2C1C1=C2C(=O)NC(=O)C2=C(CCCCC)C(C)O1` (stereo not given), for which the Potency is 1.17 µM (active).
